For some assays here: Entries with a potency or affinity are not part of this list.
What was measured:
Parameters in all cases: scale not given: direction of the effect not stated beside the values
[1] = molecular target: Protein translocase subunit SecA (Escherichia coli (strain K12)) (UniProt P10408); assay: Assay to Identify E. coli SecA ATPase Inhibitors; format: functional; details: 30 µM
[2] = molecular target: T1, Ubiquitin-activating enzyme e1, putative (Leishmania donovani (strain BPK282A1)) (UniProt E9BSI1); assay: Leishmania donovani Ubiquitin Activating Enzyme (LdE1); format: functional; details: 30 µM
T1 sequence (whole entry): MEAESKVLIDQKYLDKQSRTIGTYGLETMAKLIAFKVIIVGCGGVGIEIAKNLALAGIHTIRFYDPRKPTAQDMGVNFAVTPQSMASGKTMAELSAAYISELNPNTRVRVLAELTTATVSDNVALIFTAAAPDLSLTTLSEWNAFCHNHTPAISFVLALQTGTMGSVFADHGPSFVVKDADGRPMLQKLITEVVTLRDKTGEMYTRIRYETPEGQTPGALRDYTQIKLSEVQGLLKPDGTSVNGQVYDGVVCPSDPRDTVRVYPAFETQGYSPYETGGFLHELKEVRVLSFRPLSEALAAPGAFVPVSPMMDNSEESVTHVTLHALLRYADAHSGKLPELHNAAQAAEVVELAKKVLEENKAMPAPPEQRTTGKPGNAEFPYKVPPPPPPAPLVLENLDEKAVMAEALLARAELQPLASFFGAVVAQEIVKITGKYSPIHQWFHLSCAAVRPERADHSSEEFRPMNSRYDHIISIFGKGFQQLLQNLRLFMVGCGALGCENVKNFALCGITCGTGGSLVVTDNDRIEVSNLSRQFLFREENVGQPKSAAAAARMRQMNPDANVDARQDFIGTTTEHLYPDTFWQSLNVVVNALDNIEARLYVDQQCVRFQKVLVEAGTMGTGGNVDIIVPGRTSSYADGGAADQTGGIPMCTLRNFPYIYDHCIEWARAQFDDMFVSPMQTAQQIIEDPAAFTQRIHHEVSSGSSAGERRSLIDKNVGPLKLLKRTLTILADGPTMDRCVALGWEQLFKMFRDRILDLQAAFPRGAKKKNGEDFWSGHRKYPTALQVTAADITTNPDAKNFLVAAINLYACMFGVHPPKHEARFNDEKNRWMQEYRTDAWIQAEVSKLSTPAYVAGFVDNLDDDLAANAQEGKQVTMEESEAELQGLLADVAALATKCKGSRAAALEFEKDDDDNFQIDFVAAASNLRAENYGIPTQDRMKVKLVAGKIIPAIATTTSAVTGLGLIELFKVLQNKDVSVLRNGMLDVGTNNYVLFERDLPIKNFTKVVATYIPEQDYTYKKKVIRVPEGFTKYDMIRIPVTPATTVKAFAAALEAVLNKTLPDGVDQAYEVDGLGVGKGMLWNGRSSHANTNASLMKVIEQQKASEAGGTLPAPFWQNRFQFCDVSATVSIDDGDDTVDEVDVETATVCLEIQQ

[3] = molecular target: AMP-activated protein kinase, AMPK (Homo sapiens) (UniProt P54646+O43741+P54619+Q9UGJ0+Q9Y478+Q13131+Q9UGI9); assay: AMP-dependent Kinase enzyme assay. An in vitro enzyme assay that detects ADP turnover that is directly proportional to AMPK activity. This uses naive AMPK that is activated during the assay with MK-8722; format: functional; details: 30 µM
[4] = molecular target: Sialic acid-binding Ig-like lectin 9 (Homo sapiens) (UniProt Q9Y336); assay: Hs-Siglec9 ALPHAscreen SOP 20170721; details: 10 µM
Trypanosoma cruzi = assay: Trypanosoma cruzi phosphomannomutase and mannose-1-phosphate guanylyltransferase assay; format: functional; details: 10 µM
[5] = molecular target: T2, Arginase-2, mitochondrial (Homo sapiens) (UniProt P78540); assay: in vitro enzyme assay to detect the production of urea directly proportional to the activity of Arginase II; format: functional; details: 33.3 µM; also: in the data most compounds retested in dose-response had high values
T2 sequence (whole entry): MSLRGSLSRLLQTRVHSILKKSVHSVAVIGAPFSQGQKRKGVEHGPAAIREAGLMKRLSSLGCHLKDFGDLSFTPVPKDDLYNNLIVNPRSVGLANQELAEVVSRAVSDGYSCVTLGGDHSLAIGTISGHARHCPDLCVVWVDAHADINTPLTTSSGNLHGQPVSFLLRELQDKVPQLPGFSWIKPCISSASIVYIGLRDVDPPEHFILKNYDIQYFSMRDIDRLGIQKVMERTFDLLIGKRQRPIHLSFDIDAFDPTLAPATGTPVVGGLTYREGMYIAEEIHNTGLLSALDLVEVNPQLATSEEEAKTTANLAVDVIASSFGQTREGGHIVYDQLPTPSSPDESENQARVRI

[6] = molecular target: T3, Proteasome subunit beta (Trypanosoma cruzi) (UniProt O96673); assay: Trypanosoma cruzi proteasome chymotrypsin-like activity (TcProtChymo) assay.; also: in the data most compounds retested in dose-response had high values; format: functional; details: 9.37 µM
T3 sequence (whole entry): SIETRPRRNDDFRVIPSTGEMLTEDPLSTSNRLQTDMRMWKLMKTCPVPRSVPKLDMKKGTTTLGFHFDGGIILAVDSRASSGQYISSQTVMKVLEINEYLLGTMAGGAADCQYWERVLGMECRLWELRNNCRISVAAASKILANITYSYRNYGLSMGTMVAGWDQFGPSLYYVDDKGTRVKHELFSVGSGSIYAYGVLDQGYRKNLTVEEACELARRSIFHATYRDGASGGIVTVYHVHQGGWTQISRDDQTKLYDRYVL

Homo sapiens = species on record: Homo sapiens; assay: To identify inhibition of the IFN signalling (Jak-Stat) pathway via expression of an eGFP reporter gene under the control of an IFN-stimulated response element (ISRE) containing MxA promoter.; format: functional; details: 30 µM
[7] = molecular target: T4, Tyrosyl-tRNA synthetase, putative (Trypanosoma cruzi (strain CL Brener)) (UniProt Q4DSP6); assay: Trypanosoma cruzi tyrosyl tRNA synthetase (TcYRS) _High Tyrosine SOP; format: functional; details: 30 µM; also: in the data most compounds retested in dose-response had high values
T4 sequence (whole entry): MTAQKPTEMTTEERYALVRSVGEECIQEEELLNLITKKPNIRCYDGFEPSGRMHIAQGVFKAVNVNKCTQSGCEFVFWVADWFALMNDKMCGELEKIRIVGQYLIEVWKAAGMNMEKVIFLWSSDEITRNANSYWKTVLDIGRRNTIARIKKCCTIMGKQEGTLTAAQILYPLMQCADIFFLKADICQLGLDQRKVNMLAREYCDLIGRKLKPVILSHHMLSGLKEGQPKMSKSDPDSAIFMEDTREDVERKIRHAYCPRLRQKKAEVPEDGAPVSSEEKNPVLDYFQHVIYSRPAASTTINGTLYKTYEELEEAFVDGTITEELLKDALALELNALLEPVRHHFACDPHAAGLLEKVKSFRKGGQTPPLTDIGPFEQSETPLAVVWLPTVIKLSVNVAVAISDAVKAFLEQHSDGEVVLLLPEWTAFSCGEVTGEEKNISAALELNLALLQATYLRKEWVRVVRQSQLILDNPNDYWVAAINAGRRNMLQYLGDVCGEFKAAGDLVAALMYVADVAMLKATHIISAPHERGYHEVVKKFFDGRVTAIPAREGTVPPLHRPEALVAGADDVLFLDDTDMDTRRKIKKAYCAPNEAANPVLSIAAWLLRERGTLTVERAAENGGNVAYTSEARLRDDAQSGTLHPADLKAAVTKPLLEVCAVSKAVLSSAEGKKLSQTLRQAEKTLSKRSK

[8] = molecular target: T4, Tyrosyl-tRNA synthetase, putative (Trypanosoma cruzi (strain CL Brener)); assay: Trypanosoma cruzi tyrosyl tRNA synthetase (TcYRS) SOP; format: functional; details: 30 µM
[9] = molecular target: Chromo domain-containing protein 1 (Saccharomyces cerevisiae (strain ATCC 204508 / S288c) (Baker's yeast)) (UniProt P32657); assay: ScCHD-1 Enzyme Inhibition Assay; format: functional; details: 30 µM; also: in the data most compounds retested in dose-response had high values
Sequence of Chromo domain-containing protein 1 (Saccharomyces cerevisiae (strain ATCC 204508 / S288c) (Baker's yeast)) (P32657 whole entry, the tested form may be a part): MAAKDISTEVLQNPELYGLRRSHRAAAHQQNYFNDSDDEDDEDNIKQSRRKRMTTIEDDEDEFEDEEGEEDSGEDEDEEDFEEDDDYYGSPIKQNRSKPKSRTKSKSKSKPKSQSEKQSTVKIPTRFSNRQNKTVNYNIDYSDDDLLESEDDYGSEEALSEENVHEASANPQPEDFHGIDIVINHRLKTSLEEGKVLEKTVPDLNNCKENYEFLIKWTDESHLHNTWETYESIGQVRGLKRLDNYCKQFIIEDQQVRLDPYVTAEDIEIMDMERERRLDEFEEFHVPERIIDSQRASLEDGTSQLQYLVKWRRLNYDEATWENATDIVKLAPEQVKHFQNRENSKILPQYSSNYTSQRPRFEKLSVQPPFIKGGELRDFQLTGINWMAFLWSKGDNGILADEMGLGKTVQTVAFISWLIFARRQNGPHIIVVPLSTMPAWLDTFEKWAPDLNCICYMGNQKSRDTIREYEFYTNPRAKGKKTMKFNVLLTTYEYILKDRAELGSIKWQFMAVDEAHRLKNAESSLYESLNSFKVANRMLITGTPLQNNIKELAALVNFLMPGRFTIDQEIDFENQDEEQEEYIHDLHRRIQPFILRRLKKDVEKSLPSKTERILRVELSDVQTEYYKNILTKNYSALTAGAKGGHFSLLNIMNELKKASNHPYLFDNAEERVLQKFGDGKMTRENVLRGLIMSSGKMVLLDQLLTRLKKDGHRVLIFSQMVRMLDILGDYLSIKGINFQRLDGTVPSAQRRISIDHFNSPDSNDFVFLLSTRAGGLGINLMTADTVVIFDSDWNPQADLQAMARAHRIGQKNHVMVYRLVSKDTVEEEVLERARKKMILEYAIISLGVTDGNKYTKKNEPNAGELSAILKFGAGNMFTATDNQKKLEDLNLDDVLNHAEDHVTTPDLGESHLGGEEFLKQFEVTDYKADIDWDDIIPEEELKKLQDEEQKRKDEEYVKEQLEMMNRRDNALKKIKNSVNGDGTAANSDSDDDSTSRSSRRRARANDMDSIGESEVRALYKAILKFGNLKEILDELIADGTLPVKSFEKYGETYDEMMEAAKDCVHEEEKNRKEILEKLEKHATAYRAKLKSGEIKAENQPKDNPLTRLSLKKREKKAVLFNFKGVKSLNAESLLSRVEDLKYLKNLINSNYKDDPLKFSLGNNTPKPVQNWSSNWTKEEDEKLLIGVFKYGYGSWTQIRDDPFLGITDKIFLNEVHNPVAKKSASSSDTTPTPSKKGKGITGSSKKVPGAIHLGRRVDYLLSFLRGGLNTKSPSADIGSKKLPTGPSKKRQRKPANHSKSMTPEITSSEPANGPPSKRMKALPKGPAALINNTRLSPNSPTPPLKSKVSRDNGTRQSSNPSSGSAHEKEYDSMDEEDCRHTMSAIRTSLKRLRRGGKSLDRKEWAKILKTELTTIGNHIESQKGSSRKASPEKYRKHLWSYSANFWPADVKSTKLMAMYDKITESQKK

Sequence of Sialic acid-binding Ig-like lectin 9 (Homo sapiens) (Q9Y336 whole entry): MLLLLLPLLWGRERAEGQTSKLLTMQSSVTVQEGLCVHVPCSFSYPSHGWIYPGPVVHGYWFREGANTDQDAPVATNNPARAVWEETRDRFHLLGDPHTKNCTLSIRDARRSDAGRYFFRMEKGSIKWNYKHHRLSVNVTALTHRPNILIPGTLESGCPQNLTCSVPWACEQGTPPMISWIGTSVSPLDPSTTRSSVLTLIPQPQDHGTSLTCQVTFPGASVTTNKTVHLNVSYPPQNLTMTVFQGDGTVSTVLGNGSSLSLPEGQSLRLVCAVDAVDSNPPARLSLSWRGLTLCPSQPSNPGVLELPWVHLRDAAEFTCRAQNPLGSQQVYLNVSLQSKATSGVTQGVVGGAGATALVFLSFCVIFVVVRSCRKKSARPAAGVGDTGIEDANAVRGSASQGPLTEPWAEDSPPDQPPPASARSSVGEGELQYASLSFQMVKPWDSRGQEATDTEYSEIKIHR
Sequence of Protein translocase subunit SecA (Escherichia coli (strain K12)) (P10408 whole entry): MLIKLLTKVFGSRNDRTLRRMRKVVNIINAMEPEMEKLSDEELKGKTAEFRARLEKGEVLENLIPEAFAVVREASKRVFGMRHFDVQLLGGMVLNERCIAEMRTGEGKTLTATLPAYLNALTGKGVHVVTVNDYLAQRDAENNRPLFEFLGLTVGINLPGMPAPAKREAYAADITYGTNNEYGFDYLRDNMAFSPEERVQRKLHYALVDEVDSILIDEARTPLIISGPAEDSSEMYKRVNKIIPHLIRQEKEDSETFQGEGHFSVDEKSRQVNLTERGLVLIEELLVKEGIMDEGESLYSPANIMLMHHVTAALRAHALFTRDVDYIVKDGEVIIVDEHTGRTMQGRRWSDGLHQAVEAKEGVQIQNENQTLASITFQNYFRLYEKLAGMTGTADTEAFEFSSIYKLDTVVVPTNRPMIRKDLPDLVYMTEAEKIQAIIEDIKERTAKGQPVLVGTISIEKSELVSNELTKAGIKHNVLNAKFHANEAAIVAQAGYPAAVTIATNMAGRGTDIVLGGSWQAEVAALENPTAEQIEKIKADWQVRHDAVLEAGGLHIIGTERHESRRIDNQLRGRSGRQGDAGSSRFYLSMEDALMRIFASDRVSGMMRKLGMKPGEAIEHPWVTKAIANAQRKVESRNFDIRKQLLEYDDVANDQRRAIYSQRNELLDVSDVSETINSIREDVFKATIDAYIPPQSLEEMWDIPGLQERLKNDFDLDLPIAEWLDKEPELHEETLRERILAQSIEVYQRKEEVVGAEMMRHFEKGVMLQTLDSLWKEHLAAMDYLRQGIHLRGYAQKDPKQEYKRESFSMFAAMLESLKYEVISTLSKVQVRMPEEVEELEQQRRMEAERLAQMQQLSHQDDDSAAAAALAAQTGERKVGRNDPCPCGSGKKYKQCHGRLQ

| SMILES | Percent Effect [1] | Percent Effect [2] | Percent Effect [3] | Percent Effect [4] | Percent Effect (Trypanosoma cruzi) | Percent Effect [5] | Percent Effect [6] | Percent Effect (Homo sapiens) | Percent Effect [7] | Percent Effect [8] | Percent Effect [9] |
| --- | --- | --- | --- | --- | --- | --- | --- | --- | --- | --- | --- |
| CN1CC(C(=O)NC(C)(C)C)CC1=O (stereo not given) | -3.04% | -5.48% | -0.441% | -0.584% | -0.595% | -3.59% | 3% | -7.57% | 2.08% | 8.64% | 6.01% |
| CCOc1ccccc1C(CC(=O)Nc1ccccc1F)NC(C)=O (stereo not given) | -4.23% | 10.5% | 0.587% | 13.4% | 2.82% | -1.92% | -4.18% | -32.5% | 3.43% | 9.76% | -4.56% |
| CC(C(=O)NCc1ccnc(Oc2ccc(F)cc2)c1)n1cncn1 (stereo not given) | -3.42% | -54% | -1.15% | 7.66% | 3.86% | 4.29% | 9.31% | 0.85% | 4.76% | 14.6% | -1.39% |
| O=C(NCc1ccc(-n2cncn2)nc1)c1ccc2c(c1)CCO2 | -5.02% | 8.11% | -9.05% | 1.05% | 1.79% | -2.4% | -3.96% | 14.7% | 7.39% | 13.6% | -6.1% |
| CCNC(=O)CN1CCCN(C(=O)C2CCCc3[nH]ncc32)CC1 (stereo not given) | -3.9% | 8.11% | -2.94% | 6.84% | 1.66% | 5.21% | 5.75% | -11.9% | 3.23% | 8.64% | -4.21% |
| Cc1noc(CN2CCC(c3ccnn3CCO)CC2)n1 | -3.55% | 12.7% | -1.18% | -2.56% | 8.59% | -0.76% | 8.76% | 4.82% | 6.4% | 16.5% | -6.79% |
| O=C(C1CCCC1)N1CCN(Cc2nc(-c3ccco3)no2)CC1 | -5.54% | 13.5% | -5.37% | 16% | 3.99% | -1.29% | 3.23% | 19.1% | 4.95% | 15.8% | -4.84% |
| O=C(c1ccc(Br)o1)N1CCCC(n2cncn2)C1 (stereo not given) | -5.45% | -1.39% | 0.96% | -6.28% | -3.6% | -2.21% | 4.04% | 7.55% | 0% | 2.56% | 1.43% |
| Cc1n[nH]cc1CNc1ccc2c(c1)N(C(=O)OC(C)(C)C)CCC2 | -6.86% | 7.79% | -1.81% | 5.14% | 1.08% | -8.28% | 7.65% | 4.68% | 4.3% | 8.64% | 0.972% |
| COc1ccc(-n2ccc(C(=O)NCCN3CCCCC3C)n2)cc1 (stereo not given) | -5.51% | -8.11% | -13.2% | 18.1% | 4.62% | -6.01% | 1.62% | -11.9% | 1.48% | 16.1% | -12.9% |

— ChEMBL document CHEMBL3988442, “University of Dundee, Small-Polar-MMV Screening Library” (2021)
